Several values for one entry are separate records, joined by “and”; a condition that tells them apart may be missing. Equal values may be shown once.
How the values were obtained:
[1] = system: Human papillomavirus type 1a protein E7 (residues 44-93); test: small molecules binding HPV E7 44-93 – biochemical, small-molecule microarray, residues 44-93, 635 nm fluorescence, primary screen (AID 1108); details: fluorescence 635 nm, higher = more signal;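 note: E7 fragment applied at 1 µg/mL in TBST for 1 h at 4 C; score combines spot fluorescence with its signal to noise ratio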
[2] = hepatitis C replication reporter changes, two-sided – Huh7 cells, luciferase reporter, HCV replication inhibitor project, primary screen (AID 1109); details: Huh7 HCV replicon luciferase reporter, 48 h; higher = more signal;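 note: huh7 hepatoma cells harbouring a luciferase neomycin HCV replicon reporter; luciferase luminescence as measure of HCV replicon replication; test concentration not given here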
[3] = target: Left-right determination factor 2 (Homo sapiens) (UniProt O00292); test: small molecules binding LEFTY2 protein – biochemical, small-molecule microarray, 635 nm fluorescence scan, primary screen (AID 1110); details: higher = more signal
Chain of Left-right determination factor 2 (Homo sapiens) (O00292 whole entry, looked up): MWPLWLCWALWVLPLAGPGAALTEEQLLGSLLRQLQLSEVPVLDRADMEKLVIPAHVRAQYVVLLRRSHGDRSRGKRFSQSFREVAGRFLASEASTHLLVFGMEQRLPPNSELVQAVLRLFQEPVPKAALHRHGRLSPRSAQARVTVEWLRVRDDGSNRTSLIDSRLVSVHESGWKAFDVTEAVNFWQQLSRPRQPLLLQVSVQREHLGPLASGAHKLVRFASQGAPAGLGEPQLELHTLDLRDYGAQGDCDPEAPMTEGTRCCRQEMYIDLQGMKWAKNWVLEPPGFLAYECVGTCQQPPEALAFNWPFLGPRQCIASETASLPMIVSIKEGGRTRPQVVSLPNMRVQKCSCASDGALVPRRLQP

[4] = target: Calmodulin-1 (Homo sapiens) (UniProt P0DP23); test: small molecules binding calmodulin-1 with EGTA – biochemical, small-molecule microarray, Cy5-labelled CALM1, profiling panel (AID 1111); details: Cy5-CALM1 binding fluorescence, higher = more signal;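 note: labelled calmodulin applied in Tris saline Tween buffer holding calcium plus EGTA and DTT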
[5] = target: Calmodulin-1 (Homo sapiens) (UniProt P0DP23); test: small molecules binding Ca-loaded calmodulin-1 – biochemical, small-molecule microarray, Cy5-labelled CALM1, plus calcium, artefact control for SMM control-protein annotation, profiling panel (AID 1112); details: Cy5-CALM1 binding fluorescence, higher = more signal;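 note: score merges spot fluorescence with signal to noise from triplicate slides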
[6] = probe aWnt5a binding to arrayed compounds – biochemical, biotinylated probe, 635/667 nm fluorescence, primary screen (AID 1113); details: small-molecule microarray, higher = more signal;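 note: score merges 667 nm fluorescence intensity with signal-to-noise per printed feature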
[7] = probe aShh binding to arrayed compounds – biochemical, biotinylated probe, 635/667 nm fluorescence, primary screen (AID 1114); details: small-molecule microarray, higher = more signal;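 note: probe is biotin-labelled aShh protein from a stem cell growth factor screen; measures binding of labelled protein to compounds printed on the slide; score merges feature fluorescence at 667 nm with signal-to-noise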
[8] = probe aNog binding to arrayed compounds – biochemical, biotinylated probe, 635/667 nm fluorescence, primary screen (AID 1115); details: small-molecule microarray, higher = more signal;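 note: probe is biotinylated aNog protein used at 0.15 µg/mL for 1 h at 4 C; z-score combines 667 nm fluorescence of each spot with its signal to noise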
[9] = target: Torsin-1A-interacting protein 1 (Homo sapiens) (UniProt Q5JTV8); test: compound microarray binding of lysate hLAP1 – cell lysate, small-molecule microarray, COS7 lysate, 635/667 nm fluorescence, primary screen (AID 1116); details: 635 nm fluorescence, higher = more signal
Chain of Torsin-1A-interacting protein 1 (Homo sapiens) (Q5JTV8 whole entry, looked up): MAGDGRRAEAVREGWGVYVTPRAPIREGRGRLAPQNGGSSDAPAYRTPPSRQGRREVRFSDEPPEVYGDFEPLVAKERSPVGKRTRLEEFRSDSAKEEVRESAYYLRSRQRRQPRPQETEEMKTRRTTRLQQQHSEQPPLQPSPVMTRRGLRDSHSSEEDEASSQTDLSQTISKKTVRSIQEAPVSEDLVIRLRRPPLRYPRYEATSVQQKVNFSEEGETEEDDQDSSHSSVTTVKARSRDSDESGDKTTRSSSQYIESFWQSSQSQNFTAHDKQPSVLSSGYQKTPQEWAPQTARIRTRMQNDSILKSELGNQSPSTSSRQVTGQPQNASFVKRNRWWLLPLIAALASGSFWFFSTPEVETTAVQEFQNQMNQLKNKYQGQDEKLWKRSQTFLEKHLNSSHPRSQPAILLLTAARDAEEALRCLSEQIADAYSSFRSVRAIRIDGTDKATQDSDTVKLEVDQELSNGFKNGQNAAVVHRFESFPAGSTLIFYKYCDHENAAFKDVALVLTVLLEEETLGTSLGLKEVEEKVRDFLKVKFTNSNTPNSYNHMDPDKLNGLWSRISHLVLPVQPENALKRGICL

[10] = target: Alpha-bungarotoxin (Bungarus multicinctus) (UniProt P60615); test: compounds binding labelled alpha-BTX control protein – biochemical, small-molecule microarray, Alexa647 label, 635/667 nm fluorescence, artefact control for SMM control protein annotation, profiling panel (AID 1117); details: alpha-BTX-A647 binding fluorescence, higher = more signal
Chain of Alpha-bungarotoxin (Bungarus multicinctus) (P60615 whole entry, looked up): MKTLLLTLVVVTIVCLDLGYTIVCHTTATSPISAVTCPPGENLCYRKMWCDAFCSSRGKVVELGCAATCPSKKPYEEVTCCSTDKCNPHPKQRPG

Compound | composite z-score [1] | z-score [2] | composite z-score [3] | composite z-score [4] | composite z-score [5] | composite z-score [6] | composite z-score [7] | composite z-score [8] | composite z-score [9] | composite z-score [10]
C=CCN(CCCCC)C(=O)C1N(CCCCCCO)C(=O)C2C(C(=O)O)C3C=CC21O3 (stereo not given) | -0.37 and -0.151 | -0.415 and -0.545 | -0.978 and -2.49 | -1.53 and -0.747 | -0.155 and 0.379 | -0.256 and -0.258 | -0.0626 and -0.156 | -0.0784 and -0.208 | 0.257 and -1.03 | -1.31 and -1.22
C=CCN(Cc1ccccc1)C(=O)C1N(CCOCCO)C(=O)C2C(C(=O)O)C3C=CC21O3 (stereo not given) | -0.445 and -0.308 | 0.0184 and -0.0316 | -3 and -3.39 | -0.711 and -0.795 | 0.473 and -0.0792 | -0.228 and -0.208 | -0.138 and -0.276 | 0.238 and -0.341 | 3.99 and -0.887 | -2.86 and -1.73
C=C[C@@H](OC)[C@H](O)c1ccc(OCCO)cc1 | -0.796 and -1.11 | 0.241 and -0.0944 | -1.42 and -0.132 | -1.29 and -0.831 | -0.778 and -0.247 | -0.298 and -0.242 | -0.221 and -0.138 | -0.501 and -0.393 | 0.91 and -0.0877 | -0.7 and -0.37
C[N+](C)(C)CCCCCCNC(=O)[C@H]1C[C@H]2C(=O)N[C@@H](CCCC[N+](C)(C)C)C(=O)N2[C@H]1c1ccc(O)cc1 | -0.113 and 0.0498 | -0.0901 and 0.0595 | 0.633 and -0.0601 | -0.616 and -0.416 | -0.452 and -1.03 | -0.13 and -0.14 | -0.124 and 0.0326 | 0.0637 and -0.303 | -0.0201 and -0.413 | 1.02 and -1.54
CC(C)N1CC=CC23O[C@@H]4C=CCCOC(=O)C4[C@H]2C(=O)N(C(C)CO)[C@@H]3C1=O (stereo not given in full) | 0.163 and -0.9 | 0.179 and -0.144 | -1.4 and -1.42 | -0.302 and -0.271 | 0.269 and 0.224 | -0.26 and -0.152 | -0.138 and 0.0305 | 0.111 and -0.0784 | 1.62 and 0.0015 | -0.712 and -1.74
C[C@@H]1CC[C@H]2C(=O)O[C@H](CN=[N+]=[N-])CN2[C@H]1c1ccc(Br)cc1 | -0.322 and -0.172 | -0.0944 and 0.335 | 0.0584 and 0.213 | -0.425 and -0.201 | -0.306 and -0.544 | -0.124 | -0.174 and -0.0769 | 0.0078 and -0.196 | -0.21 and 0.116 | 0.089 and 0.397
CC(C)CON=C1C[C@@H](O)[C@@H](O)[C@@H]2[C@@H]3C(=O)N(c4cccc(Oc5ccccc5)c4)C(=O)[C@@H]3CC[C@H]12 | 0.529 | 0.802 | 0.432 | 0.401 | -0.201 | -0.0269 | -0.0553 | -0.5 | 0.357 | 0.162
C=CCN(C(=O)C(c1cccs1)N(C(=O)/C=C\C(=O)O)C(C)(C)CO)C(C)(C)C (stereo not given) | -0.453 and -0.0211 | -0.0094 and 0.0766 | -2.3 and -1.73 | -0.243 and -0.782 | -0.403 and 0.164 | -0.124 and -0.197 | -0.0553 and -0.0769 | 0.945 and 0.25 | 0.78 and -0.351 | 0.489 and 0.895
CC(C)OC(=O)C=C1C[C@@H](c2ccccc2)O[C@@H](c2ccccc2)O1 | 1.48 and 1.45 | -2.1 and -1.36 | 0.826 and 0.795 | 0.056 and 1.23 | -0.147 and -0.505 | 0.166 and 0.0915 | -0.185 and 0.131 | 0.286 and 0.403 | 1.3 and 1.28 | 1.03 and 1.75
CC(C)CCN1CCc2nc(-c3ccccc3)c3c(c2C1)CO[C@@H](C)C3 | 1.35 | -0.952 | 0.457 | -0.083 | -0.399 | -0.0944 | -0.138 | -0.036 | 0.565 | 0.416
COC(=O)[C@@]1(Cc2ccccc2)[C@H]2c3cc(C(=O)N(C)C)n(Cc4ccc(C)c(F)c4F)c3C[C@H]2CN1C(=O)c1ccccc1 | 1.41 and 1.38 | -3.76 and -2.08 | -0.301 and 0.288 | 1.46 and 2.22 | 0.818 and 1.11 | 0.208 and 0.822 | 1.91 and -0.279 | 0.782 and 0.365 | 2.24 and 0.536 | 0.226 and 1.1
C=CCN(C(=O)C1N(C(C)(C)CO)C(=O)C2C(C(=O)O)C3C=CC21O3)C(C)(C)C (stereo not given) | -0.898 and 0.0796 | -0.276 and -0.577 | -3.78 and -1.84 | -0.742 and -0.353 | 0.271 and 0.369 | -0.286 and -0.148 | -0.138 | -0.183 and -0.0144 | -1.69 and 3.03 | -2.08 and 1.04
C[C@@H](c1ccccc1)N1C(=O)[C@H]2[C@H]3[C@H](O)[C@H](O)CC(=O)[C@@H]3CC[C@H]2C1=O | 0.189 | 0.265 | 0.574 | 0.377 | -0.241 | -0.119 | 0.163 | -0.387 | 0.49 | -0.0104
C=CCN(CCCC)C(=O)C1N(c2c(Cl)cccc2CO)C(=O)C2C(C(=O)O)C3C=CC21O3 (stereo not given) | -1.84 and 0.389 | -0.325 and -0.567 | -3.23 and -2.18 | -0.623 and -0.783 | 0.713 and -0.0889 | -0.144 and -0.0894 | 0.151 and -0.279 | 0.0107 and 0.242 | -0.529 and -0.927 | -0.406 and -1.31
CCOC(=O)[C@H](Cc1ccccc1)NC(=O)CCC1CC(OC(=O)NCc2cccc3ccccc23)CC2(CCCC(COC(=O)NCCCN3CCCC3=O)O2)O1 (stereo not given in full) | 1.28 | -0.963 | 0.752 | 0.394 | -0.267 | -0.2 | -0.279 | -0.17 | 0.403 | 0.552
CCOC(=O)[C@H](CC(C)C)NC(=O)CCC1CC(OC(=O)NCc2cccc3ccccc23)CC2(CCCC(COC(=O)NCc3ccccc3)O2)O1 (stereo not given in full) | -0.931 | -0.132 | -0.0479 | -0.195 | -0.559 | -0.152 | -0.282 | -0.0029 | -0.61 | -0.274
CO[C@@H]1COC(=O)CC=C[C@H](C)[C@@H](NS(=O)(=O)c2ccc(C)cc2)COC(=O)CC=C[C@@H]1C | 0.494 and -1.3 | -1.06 and -1.76 | 0.687 and 0.845 | -0.653 and -0.748 | -1.02 and -1.12 | -0.101 and -0.126 | 0.0121 and -0.156 | -0.23 and -0.289 | 0.149 and 0.483 | 1.15 and -0.0808
Cc1cc2c(nc1C)CCCN2CC(C)ON=C[C@@H](C)[C@H](OCc1ccccc1)C(C)C (stereo not given in full) | -1.88 | -1.26 | 0.339 | -0.398 | -0.304 | -0.0125 | -0.0035 | 0.0811 | -0.0342 | -0.0161
C=C[C@H](OC)[C@@H](O)c1ccc(O)c(F)c1 | -1.18 and -1.38 | 0.156 and -0.114 | -2.27 and -2.63 | -1.27 and -0.866 | -0.625 and -0.713 | -0.244 and -0.356 | -0.262 and -0.282 | -0.173 and -0.8 | -0.753 and -1.81 | -1.36 and -0.191
